Mtb betalactam = beta-lactam sensitization of Mtb H37Rv; M. tuberculosis H37Rv growth with meropenem, percent inhibition; inhibition, % at 25 µM; 330,000 compounds, 0.27% hits; AID 434955;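 also: growth measured after seven days incubation then overnight dye step; 0% = bacteria only wells and 100% = bacteria with antibiotic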
Mtb UGM inh = blocks M. tuberculosis UGM enzyme; purified UGM, fluorescence polarization probe displacement; inhibition, % at 10 µM; 320,000 compounds, 0.06% hits; in the data active = inhibition above about 10%, passing the limit was not always enough; inconclusive = no clear call, values can overlap the other calls
Rv3671c protease = inhibitors of M. tuberculosis serine protease Rv3671c; inhibition, % at 5.96 µM; 320,000 compounds, 0.048% hits; AID 2606; in the data active = inhibition above about 38%;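 also: extracellular domain of Rv3671c used as enzyme; 0% = enzyme with DMSO and 100% = no enzyme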
Target sequence (P9WHR9 whole entry, looked up, the tested form may be a part): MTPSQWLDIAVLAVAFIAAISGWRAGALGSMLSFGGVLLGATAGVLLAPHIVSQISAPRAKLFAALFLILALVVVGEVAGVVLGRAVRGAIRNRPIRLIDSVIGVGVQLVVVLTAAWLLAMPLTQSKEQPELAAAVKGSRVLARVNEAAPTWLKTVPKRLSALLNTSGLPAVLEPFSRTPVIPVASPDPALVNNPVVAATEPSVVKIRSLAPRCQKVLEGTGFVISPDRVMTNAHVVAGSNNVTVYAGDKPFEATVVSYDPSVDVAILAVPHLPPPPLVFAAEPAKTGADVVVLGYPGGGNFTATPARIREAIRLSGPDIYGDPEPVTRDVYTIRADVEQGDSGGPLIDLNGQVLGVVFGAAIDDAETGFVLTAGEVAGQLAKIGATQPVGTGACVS
GDH-TPI inh = counter-screen for M. tuberculosis FBA inhibitors: GDH-TPI coupled enzymes | AID 588335 | GDH-TPI coupled enzyme counterscreen, NADH absorbance | inhibition, % at 4.8 µM | 360,000 compounds, 1.2% hits; in the data active = inhibition above about 30%;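 also: 0% = DMSO wells and 100% = wells lacking the enzyme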
RecA intein inh = blocks M. tuberculosis RecA intein splicing | P9WHJ3 | cell-free RecA intein splicing, fluorescence | inhibition, % (concentration not given with the values) | 290,000 compounds, 0.75% hits; in the data active = inhibition above about 30%; inconclusive = no clear call, values can overlap the other calls;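 also: 0% = vehicle wells and 100% = reference inhibitor control wells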
Mtb FBA inh = inhibitors of M. tuberculosis fructose-bisphosphate aldolase; P9WQA3; purified M. tuberculosis FBA, fluorescence read-out; inhibition, % at 1 µM; 360,000 compounds, 2.3% hits; AID 588726; in the data active = inhibition above about 27%;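 also: 0% = vehicle and 100% = reference inhibitor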
GFP chromo cs = counter-screen: blocks GFP chromophore formation | EC50, µM | AID 434968 | shares compounds with RecA intein inh | cell-free GFP chromophore formation, fluorescence | 2,100 compounds, 83% hits
* = called active by the depositor; ? = inconclusive; · = not tested or not shown. In the library only some 4% were active in any assay of this set; here they are far more common. Unless noted, no rule for the calls is given here.

SMILES	Mtb betalactam	Mtb UGM inh	Rv3671c protease	GDH-TPI inh	RecA intein inh	Mtb FBA inh	GFP chromo cs
Cc1ccc(NC(=O)c2nc(S(=O)(=O)Cc3ccccc3)ncc2Cl)cc1	77	-2	0	3	66*	5	40*
CCOC(=O)Cc1[nH]nc2c1C(c1cc(OC)ccc1OC)C(C#N)=C(N)O2 (stereo unspecified)	0	1	6	-9	63*	1	4.6*
CC1=NNC(=O)C1C(c1ccccc1)C1C(=O)NN=C1C (stereo unspecified)	-8	-1	-13	·	98*	·	0.41*
OC1CCN(c2cc(-c3ccccc3)nc3cc(-c4ccc(F)cc4)nn23)CC1	7	-2	-28	2	-16	22	·
Cc1ccc(/C=N/NC(=O)c2cccnc2)o1	-5	0	3	17	-3	-1	·
Cc1ccc(S(=O)(=O)Cc2cc(F)c([N+](=O)[O-])cc2[N+](=O)[O-])cc1	100	3	-2	0	35*	-5	23*
COc1cc(/C=N/Nc2ccc(Cl)c(C(=O)O)c2)ccc1OC(=O)c1ccco1	-2	-2	-7	13	25	4	·
O=C(O)c1ccc(NC2=C(Cl)C(=O)c3ccccc3C2=O)cc1	-2	3	-4	5	98*	0	2.2*
COc1ccc(NC(=O)C2CCCN2S(=O)(=O)c2ccc(Cl)cc2)cc1 (stereo unspecified)	-6	-2	3	-3	2	0	·
Cc1ccc(-c2csc(N/N=C/c3ccco3)n2)cc1	93	1	6	17	3	-2	·
CS(=O)(=O)Cc1cccc(C(=O)NC2CCSc3ccccc32)c1 (stereo unspecified)	2	-2	1	5	-3	1	·
CN(C)S(=O)(=O)c1cccc(NC(=O)CCc2nc3cc(S(=O)(=O)N4CCOCC4)ccc3n2C)c1	-4	·	-3	9	-2	7	·
O=C1C(Cl)=C(N2CCCCCC2)C(=O)N1c1ccccc1	-3	2	-2	5	36*	2	28*
Cc1cc(-c2ccccc2)nc2cc(C(=O)N(Cc3ccccc3)Cc3ccccc3)nn12	61	2	-14	-5	32*	11	>38
Cc1c(OC(C)C(=O)NCCCn2ccnc2)ccc2c3c(c(=O)oc12)CCC3 (stereo unspecified)	3	2	-5	2	-2	24	·
C#CCOC(=O)c1ccccc1C(=O)n1nnc2ccccc21	31	1	-2	4	51*	3	35*
COc1ccc(/C=C2/C(=O)N(Cc3ccccc3)N=C2C)cc1	2	-2	-59	2	59*	5	7.3*
CC(=O)c1ccc(NC(=O)CN2C(=O)NC3(CCc4ccccc43)C2=O)cc1 (stereo unspecified)	24	5	5	-4	·	-2	·
CC(C)(C)NC(=O)C(c1ccc(Cl)cc1)N(Cc1ccco1)C(=O)CCl (stereo unspecified)	2	-1	4	-1	69*	2	22*
COc1ccc(NC(=O)CSC(C)c2nc3ccccc3c(=O)[nH]2)cc1 (stereo unspecified)	-7	1	5	1	-1	2	·
COc1cc2[nH]c(C(=O)Nc3ccc4c(c3)OCCO4)cc2c(OC)c1OC	-4	0	-4	22	5	1	·
O=[N+]([O-])c1cc(-c2ccc(C(=S)N3CCOCC3)o2)ccc1Cl	2	2	9	5	31*	-1	18*
COc1ccc(CN(C)C(=O)c2[nH]c(C)c(C(C)=O)c2C)cc1F	7	-3	-1	6	-7	2	·
O=C1NN(CCO)C(=S)Nc2ccccc21	·	·	·	12	·	0	·
COCCOC(=O)C1=C(C)N=C2SCCC(=O)N2C1c1ccc(OC(=O)c2ccco2)cc1 (stereo unspecified)	11	-4	-4	11	33*	0	>38
O=C(Nc1nc2ccc(S(=O)(=O)N3CCCCC3)cc2s1)c1ccncc1	-1	0	-6	27	-1	0	·
O=C(CN1CCCC1)Nc1ccc(F)c(Cl)c1	-2	1	-1	-3	0	6	·
CC1=NNC(=O)C1Cc1ccccc1 (stereo unspecified)	4	1	3	-2	96*	1	0.66*
